Screening results deposited in PubChem BioAssay by National Center for Advancing Translational Sciences (NCATS).
D1 antag: Antagonist of Human D 1 Dopamine Receptor: qHTS. HEK293 TREx D1 cells, calcium flux, dopamine EC80; stronger effect = lower value. hit rate 3.2% among 360,000. D(1A) dopamine receptor (Homo sapiens), P21728. activity change, negative = inhibition, % at 10 µM. AID 504652, 2011; in the data active means activity change below about -30%
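Antagonism measured as reduced calcium response to an EC80 dopamine addition following 180 s compound pre-read; cells were inducible HEK293 Trex D1 plated overnight at 30 C, read kinetically at 1 cycle/sec.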
D3 ag: qHTS of D3 Dopamine Receptor Agonist: qHTS; max activation, %; hit rate 0.58% among 410,000; D3R DiscoveRx beta-arrestin cells, luminescence, 90 min; D(3) dopamine receptor (Homo sapiens), P35462; in the data active means max activation above about 30%
Target sequence (P35462 whole entry, looked up): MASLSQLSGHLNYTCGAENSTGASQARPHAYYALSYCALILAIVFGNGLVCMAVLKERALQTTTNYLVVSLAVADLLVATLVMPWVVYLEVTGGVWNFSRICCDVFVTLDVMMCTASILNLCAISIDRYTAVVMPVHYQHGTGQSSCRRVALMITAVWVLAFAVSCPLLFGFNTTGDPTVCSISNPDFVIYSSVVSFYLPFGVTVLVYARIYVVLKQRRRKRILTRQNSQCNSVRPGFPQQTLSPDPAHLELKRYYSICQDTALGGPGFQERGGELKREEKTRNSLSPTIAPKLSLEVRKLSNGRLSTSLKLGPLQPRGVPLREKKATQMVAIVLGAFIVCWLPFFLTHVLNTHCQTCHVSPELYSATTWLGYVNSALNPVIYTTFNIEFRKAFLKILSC
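Agonist mode: compounds and dopamine controls were applied to plated cells for 90 min at 37 degrees C after an overnight attachment at 1500 cells/well. Luminescent read-out followed 30 - 60 minutes at room temperature with DiscoveRx detection reagent.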
D3 antag: qHTS of D3 Dopamine Receptor Antagonist: qHTS; AID 652054, 2013; D(3) dopamine receptor (Homo sapiens), P35462; hit rate 2.5% among 360,000; D3R cells, DiscoveRx beta-arrestin luminescence, antagonist mode; stronger effect = lower value; max response, negative = inhibition, %; in the data active means max response below about -50%; inconclusive means no clear call, values can overlap the other calls
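Cells plated overnight at 1500 cells/well, then exposed to library compounds with dopamine controls for 90 minutes at 37 degrees C. DiscoveRx reagent added for 30–60 minutes at room temperature; luminescence read, quantitative HTS format.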
D1 agonist: Allosteric Agonists of the Human D1 Dopamine Receptor: qHTS; hit rate 1% among 360,000; HEK293 T-REx D1 cells, calcium flux, agonist mode; activation, % at 2 µM; in the data active means activation above about 30%
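Agonism was scored from calcium flux recorded over 180 s (1 read/s) after pintool compound addition, following a 10-cycle baseline. Cells were inducible force-coupled HEK293 TREx D1, plated overnight at 30 C and loaded with no-wash calcium dye.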
D1 PAM: Potentiators of Human D1 Dopamine Receptor: qHTS. HEK293 TREx D1 cells, calcium flux, dopamine EC20 potentiation. potentiation, % at 10 µM. hit rate 0.036% among 360,000. AID 504651, 2011; in the data active means potentiation above about 30%
Numbers stand for hits; 0 = inactive; ? = inconclusive; - = not tested or not shown. An excerpt weighted towards active compounds, which were near 6% of everything screened.

SMILES	D1 antag	D3 ag	D3 antag	D1 agonist	D1 PAM
O=C(Oc1ccc(Cl)c2cccnc12)c1cccc([N+](=O)[O-])c1	0	0	-72	0	0
O=C(Nc1ccc(Cl)c(Cl)c1)Nc1ccccc1O	-37.3	0	0	0	0
Cc1cc(F)ccc1NC(=O)Cn1cc(S(=O)(=O)NC(C)C)c(S(=O)(=O)NC(C)C)c1	0	0	-	0	0
Cc1ccc(Nc2c(F)cccc2Cl)c(CC(=O)O)c1	-	0	-	-	-
Cc1ccc(NC(=S)NC(=O)c2ccc(-c3ccc(Cl)cc3)o2)c(O)c1	0	0	-101	0	0
CCn1nc(NS(=O)(=O)c2ccccc2)c2cc3cc(C)ccc3nc21	0	0	0	0	0
Cc1cccc(NC(=S)NC2CCCC2)c1C	0	0	0	0	0
O=S(=O)(Nc1cccnc1)c1ccc(Cl)c(C(F)(F)F)c1	-38	0	-51	0	0
COc1ccc(N2CCN(S(=O)(=O)c3ccc4oc(=O)c5ncn(C)c5c4c3)CC2)cc1	0	0	-	0	0
O=[N+]([O-])c1ccc(N/N=C/c2cccc(O)c2O)cc1	0	0	-50	0	0
COc1ccc(Cl)cc1NC(=O)c1cnc2sc(N3CCOCC3)nn2c1=O	0	0	-	0	0
COC(=O)c1ccc(NC(=O)c2cccc(N3C(=O)C4C5C=CC(C6CC56)C4C3=O)c2)cc1 (centres undefined)	0	0	0	0	0
Cc1ccc(S(=O)(=O)N2CCC(C)CC2)cc1	0	0	0	0	0
COc1cccc(CNC(=O)CN2C(=O)CSc3ccc(S(=O)(=O)N(C)C)cc32)c1	0	0	-	0	0
CC(C)(C)NC(=O)c1cccc(NC(=O)CSc2ccc(Cl)cc2)c1	-59.2	0	0	0	0
COc1ccc(Cn2c(SCc3ccc(C(=O)NC4CCCC4)cc3)nc3ccncc32)cc1	-31	0	-	0	0
COC(=O)CSc1nnc(-c2ccc3c(c2)OCO3)n1C	0	0	-68.8	0	0
Cc1cc(/C=N/NC(N)=S)c(C)n1-c1cccc(Cl)c1	0	0	0	0	0
COc1ccc(OC)c2nc3c(C(=O)NCCN(C)C)cccc3nc12	-	0	0	-	-
CCS(=O)(=O)N1CCN(Cc2c[nH]c3ccccc23)CC1	0	0	0	0	0
CCOc1ccc(NC(=O)Cn2c(=O)n(CCCCCC(=O)NCc3ccccc3)c(=O)c3sccc32)cc1	0	0	-	0	0
COc1cc(Cl)c(NS(=O)(=O)c2ccc3[nH]c(=O)ccc3c2)c(OC)c1	0	0	-	0	0
Cc1cccc(NC(=O)Cn2c(=O)oc3cc(S(=O)(=O)NCc4ccccc4)ccc32)c1	-35	0	-	0	0
Fc1ccc(Nc2nc(-c3ccncc3)cs2)cc1	-51.9	0	0	0	0
CCN1C(=O)C(=Cc2cccc(OC)c2Oc2ccc([N+](=O)[O-])cc2[N+](=O)[O-])SC1=S	0	0	-70.3	0	0
SMILES	D1 antag	D3 ag	D3 antag	D1 agonist	D1 PAM
O=C(O)c1ccccc1-c1nc(-c2ccccc2)c(-c2ccccc2)[nH]1	0	0	0	0	0
COc1ccc([C@H]2CC(=O)C=C(c3ccc(F)nc3)C2)cc1OC	0	0	0	0	0
CCOC(=O)Nc1ccc2c(c1)N(C(=O)OC)c1ccccc1CC2	0	0	0	0	0
CCN1\C(=C/C=C/C=C/c2sc3ccccc3[n+]2CC)Sc2ccccc21	-	0	-	-	-
COCCCNC(=O)c1ccc2nc(CCc3ccccc3)oc2c1	0	0	-	0	0
O=C(Cn1cc2c(n1)CCCCC2)N1CCc2ccccc21	-76	0	0	0	0
COc1ccc(S(=O)(=O)N(C)C2CCN(C)CC2)cc1	0	0	0	0	0
CCOC(=O)C(CCCOc1cccc(CC)c1)C(=O)OCC	0	0	0	0	0
c1ccc2c(c1)OCC(c1nnc3sc(-c4cnccn4)nn13)O2 (centres undefined)	0	30	0	0	0
C[C@H](CO)N1C[C@H](C)[C@@H](CN(C)C(=O)Nc2ccc(C(F)(F)F)cc2)Oc2ccc(NS(=O)(=O)c3ccccc3)cc2C1=O	-	30.8	0	-	-
COc1ccc(NC(=O)Nc2ccc3c(c2)N(C)C(=O)CS3)cc1OC	0	0	0	0	0
CCOc1ccc(CCNC(=O)c2cnc3sc(N4CCC(C)CC4)nn3c2=O)cc1	0	0	-	0	0
O=C(CCN1C(=O)COc2ccccc21)NCCN1CCN(c2cccc(Cl)c2)CC1	0	0	-69	0	0
Cc1cccc(Cn2cccc2CNS(=O)(=O)c2ccc(C)c(C)c2)c1	0	0	-	0	0
COC(=O)C1=C(C)N(Cc2ccccc2)C(=NCC2CC2)N[C@H]1c1ccccc1	0	0	0	0	0
Cn1c(NCc2cccnc2)nc2cc(-c3ccc(C(=O)N4CCOCC4)cc3)sc2c1=O	-	0	-78	-	-
COc1ccccc1N1CCN(C(=O)c2ccc3[nH]c4c(c3c2)CC(C)CC4)CC1 (centres undefined)	-57.4	0	0	0	0
Cc1ccc(NC(=O)Cc2nn(C)c(=O)c3ccccc23)cc1F	-66.2	0	0	0	0
CC(=O)c1ccc2c(c1)N(CCCN1CCN(CCO)CC1)c1ccccc1S2	-	0	-	-	-
Cc1cccc(NC(=S)NNC(=O)c2ccccc2OC(F)F)c1	-40	0	?	0	0
Cc1ccccc1OCC(O)Cn1c2ccccc2c2ccccc21 (centres undefined)	0	46	0	0	0
O=C1C=C(NC(=O)Nc2ccc(Cl)c(Cl)c2)CCC1	-54.3	0	0	0	0
COC(=O)c1ccc(NS(=O)(=O)c2ccc(Cl)cc2)o1	0	0	0	0	0
COc1cccc(C2C=C(c3ccc(C)cc3)Nc3c(C(=O)Nc4ccc(F)cc4)cnn32)c1OC (centres undefined)	0	0	-	0	0
COc1ccc(-n2c(=O)c3c4c(sc3n(Cc3ccc(F)cc3)c2=O)CN(C(C)=O)CC4)c(OC)c1	0	0	-	0	0
Cc1ccc(S(=O)(=O)CCC(=O)N(C)C2CCCCC2)cc1	-41.8	0	0	0	0
C[C@H]1CCC[C@]2(O[C@H](CCO)C[C@H](O)[C@H]2O)O1	-	37.4	0	-	-
COCCNc1nc(Oc2ccccc2)c2sccc2n1	-	0	0	-	-
N#C/C(=N\Nc1cccc([N+](=O)[O-])c1)C(=O)c1ccc(Br)cc1	-34.2	0	?	0	0
